# From PubChem BioAssay (NCATS)
# Several values for one entry are separate records, joined by “and”; a condition that tells them apart may be missing. Identical values can stand only once. Results filed as inconclusive are left out. Values without a mark were called inactive. Activity calls are given as the source filed them. Calls come from the whole dose curve; as a rule, active = well fitted cell-killing curve with a large enough effect; inconclusive = small, poorly fitted or top-dose-only effect, or effect the other way; inactive = no such curve, though single readings can be large or run the other way.
# Columns and labels:
# [1] = Viability qHTS for spleen associated tyrosine kinase inhibitor (SYKi) naive MV4-11 cells (AID 1963823); conditions: MV4-11 AML viability, CellTiter-Glo luminescence, 72 h; series mostly up to 45 µM; note: nearly all actives have a fitted effect of over 40% in size
# Method in brief: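 Read-out: CellTiter-Glo luminescence. Exposure: 72 hr, 37 C, 5% CO2, 95% humidity. Cells: MV4-11 without SYK inhibitor history, 500/well, qHTS format.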
# [2] = Viability qHTS for spleen associated tyrosine kinase inhibitor (SYKi) drug resistant MV4-11 cells (AID 1963824); conditions: SYKi-resistant MV4-11 viability, CellTiter-Glo, 72 h; series mostly up to 45 µM; note: nearly all actives have a fitted effect of over 35% in size
# Method in brief: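 SYK-inhibitor-resistant MV4-11 AML cells were seeded at 500 per well onto compound and cultured 72 hours (37 °C, 5% CO2). CellTiter-Glo was then added, and after 10 min at room temperature, luminescence gave viability.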
# Potency is the fitted concentration of half-maximal effect.
Compound,Potency [1],Potency [2],viability (% of control) [1],"viability, % of control [2]"
CC1CCCC(O)CC(=O)Cc2cc(O)cc(O)c2C(=O)O1 (configuration not stated),inactive,inactive,–,–
C=C1C(=O)CC2OC2(C)CC2OC(=O)C(=C)C2C(O)C1OC(=O)/C(C)=C\C (configuration not stated),508 nM (active),570 nM (active),–,–
Fc1cc(F)c2c(c1)[C@H]1C=CC[C@H]1C(c1cccnc1)N2 (some centres not stated),2910 nM (active),3660 nM (active),–,–
CCC(C)(C#N)O[C@@H]1O[C@H](CO)[C@@H](O)[C@H](O)[C@H]1O (some centres not stated),inactive,inactive,–,–
CC(=O)O[C@@H]1[C@H]2CC[C@H]3[C@@](C)(O)[C@@H]4C[C@H](O)C(C)(C)[C@@]4(O)[C@H](O)C[C@@]13C[C@@]2(C)O,inactive,inactive,–,–
C[C@H]1CCC[C@H](O)CCC/C=C/c2cc(O)cc(O)c2C(=O)O1,7310 nM (active),9200 nM (active),–,–
C/C=C(\C)C(=O)OC1CC2C(CC=C3CC(OC4CC(OC)C(OC5CC(OC)C(OC6OC(C)C(OC7OC(CO)C(O)C(O)C7O)C(OC)C6O)C(C)O5)C(C)O4)CCC32C)C2(O)CCC(C(C)=O)C12C (configuration not stated),–,–,73.7% [at 9.25 µM],85.3% [at 9.25 µM]
C[C@]12CC[C@H]3[C@@H](CCC4=C/C(=N/OCC(=O)O)CC[C@@]43C)[C@@H]1CC[C@@H]2O,inactive,inactive,–,–
C[C@]12CC[C@H](O)C[C@H]1CC[C@@H]1[C@@H]2[C@H](O)C[C@]2(C)[C@@H](c3ccc(=O)oc3)CC[C@]12O,18.4 nM (active),14.6 nM (active),–,–
CC1=C[C@H]2O[C@@H]3[C@H](O)[C@@H](O)[C@](C)([C@@]2(CO)C[C@@H]1O)[C@]31CO1,820 nM (active),731 nM (active),–,–
Cc1ccccc1C1=CCN(C)CC1,inactive,inactive,–,–
COC1CC(O[C@H]2CC[C@@]3(C)C(CCC4C3CC[C@]3(C)C(C5=CC(=O)OC5)CCC43O)C2)OC(C)C1OC1OC(COC2OC(CO)C(O)C(O)C2O)C(O)C(O)C1O (some centres not stated),1230 nM (active),693 nM (active),–,–
CCC(C)(O)C1(C(=O)O)COC(=O)C1 (configuration not stated),inactive,inactive,–,–
CCN1C[C@]2(COC(=O)c3ccccc3N3C(=O)C[C@H](C)C3=O)CC[C@H](OC)[C@@]34[C@@H]5C[C@H]6[C@H](OC)[C@@H]5[C@](O)(C[C@@H]6OC)[C@](O)([C@@H](OC)[C@H]23)[C@@H]14,inactive,inactive,–,–
CCCCCCC1C(=O)O[C@H](C)[C@H](NC(=O)c2cccc(NC=O)c2O)C(=O)O[C@@H](C)[C@@H]1OC(=O)CC(C)C (some centres not stated),517 nM (active),291 nM (active),–,–
C[N@@+]1(CC2CC2)CC[C@]23c4c5ccc(O)c4O[C@H]2C(=O)CC[C@@]3(O)[C@H]1C5,inactive,inactive,–,–
Cc1cccc(NC(=O)c2ccc(C(F)(F)F)cc2C(=O)O)n1,inactive,inactive,–,–
CO/C1=C\C(C)=C\[C@@H](C)[C@@H](O)[C@@H](C)C/C(C)=C/C=C/[C@H](OC)[C@@H]([C@@H](C)[C@@H](O)[C@H](C)[C@@]2(O)C[C@@H](O)[C@H](C)[C@@H](C(C)C)O2)OC1=O,21.7 nM (active),17.2 nM (active),–,–
Cc1c(C(=O)Nc2cccc(C(F)(F)F)c2)cc(-c2ccccc2)n1CCCN1CCOCC1,14600 nM (active),16600 nM (active),–,–
Cc1sc2c(c1C)C(c1ccc(Cl)cc1)=N[C@@H](CC(N)=O)c1nnc(C)n1-2,83.3 nM (active),82 nM (active) and 83.3 nM (active),–,–
CC(C)(C)c1cc(C(C)(C)C)c2c(c1)C(O)(C(F)(F)F)C(=O)O2 (configuration not stated),inactive,inactive,–,–
CC1=CC(=O)[C@@H](O)[C@@]2(C)C1C[C@H]1OC(=O)[C@H](O)[C@@]3(O)[C@@H](C)[C@@H](O)[C@H](O)C2[C@@]13C (some centres not stated),2020 nM (active),1800 nM (active),–,–
CN(C)[C@@H]1C(=O)C(C(N)=O)=C(O)[C@@]2(O)C(=O)C3=C(O)c4c(O)ccc(Cl)c4[C@@](C)(O)C3C[C@@H]12 (some centres not stated),inactive,inactive,–,–
CC[C@H]1C[C@@H]2CC[C@@H](O2)[C@@H](C)C(=O)O[C@H](CC)C[C@H]2CC[C@H](O2)[C@H](C)C(=O)O[C@@H](C)C[C@@H]2CC[C@@H](O2)[C@@H](C)C(=O)O[C@H](CC)C[C@H]2CC[C@H](O2)[C@H](C)C(=O)O1,12.2 nM (active),13.7 nM (active),–,–
O=C(N[C@H]1CN2CCC1CC2)c1cc2cccc(Cl)c2s1,14600 nM (active),20600 nM (active),–,–
Cc1c(Cl)c(OCC(=O)N2CCN(C)CC2)nc2sc(C(=O)NC3CC3)c(N)c12,inactive,inactive,–,–

Compound,Potency [1],Potency [2],viability (% of control) [1],"viability, % of control [2]"
O=C1CN=C(c2ccccc2Cl)c2cc(Br)ccc2N1,inactive,inactive,–,–
COc1cc2c(cc1OC)[C@@]13CCN4CC5=CCO[C@H]6CC(=O)N2[C@H]1[C@H]6[C@H]5C[C@H]43,inactive,inactive,–,–
C[C@@H]1O[C@@H](O[C@H]2CC[C@@]3(C)C(CC[C@@H]4C3CC[C@]3(C)[C@@H](C5=CC(=O)OC5)CC[C@]43O)C2)[C@H](O[C@@H]2O[C@H](CO)[C@@H](O)[C@H](O)[C@H]2O)[C@H](O)[C@H]1O (some centres not stated),343 nM (active),172 nM (active),–,–
C=CCN1CC[C@]23c4c5ccc(O)c4O[C@H]2[C@@H](O)CC[C@@]3(O)[C@H]1C5,inactive,inactive,–,–
C[C@@H](CN1CCC2(CC1)C(=O)NCN2c1cccc(F)c1)NC(=O)c1ccc(Br)cc1,16400 nM (active),13000 nM (active),–,–
CO[C@H]1C[C@H](O[C@H]2CC[C@]3(CO)[C@H]4CC[C@]5(C)[C@@H](C6=CC(=O)OC6)CC[C@]5(O)[C@@H]4CC[C@]3(O)C2)O[C@H](C)[C@H]1O,100 nM (active),63.2 nM (active),–,–
C=CC(C)(C)c1[nH]c2c(CC=C(C)C)cc(CC=C(C)C)cc2c1C[C@@H]1NC(=O)[C@H](C)NC1=O,inactive,inactive,–,–
Oc1ccc2[nH]cc(CCCCN3CC=C(c4ccccc4)CC3)c2c1,8410 nM (active),10600 nM (active),–,–
C[C@@H]1C(=O)O[C@H]2[C@H](O)[C@@]34[C@@H]5OC(=O)[C@@]3(O[C@@H]3OC(=O)[C@@H](O)[C@@]34[C@H](C(C)(C)C)[C@H]5O)[C@@]12O,inactive,inactive,–,–
CC[C@H]1CN2CC[C@H]1C[C@@H]2[C@@H](O)c1ccnc2ccc(OC)cc12,inactive,inactive,–,–
CN[C@H]1[C@H](O)[C@H](O[C@@H]2[C@@H](O)[C@H](O[C@H]3O[C@H]([C@H](C)O)[C@@H](O)[C@H](O)[C@H]3N)[C@@H](N)C[C@H]2N)OC[C@@]1(C)O,inactive,inactive,–,–
COC1CC(O[C@H]2CC[C@]3(C)C4CC[C@]5(C)[C@@H](C6=CC(=O)OC6)[C@@H](OC(C)=O)C[C@]5(O)C4CC[C@@H]3C2)OC(C)C1O (some centres not stated),252 nM (active),178 nM (active),–,–
CC[C@@H]1C[C@H]2CC[C@H](O2)[C@H](C)C(=O)O[C@@H](C)C[C@@H]2CC[C@@H](O2)[C@@H](C)C(=O)O[C@H](C)C[C@H]2CC[C@H](O2)[C@H](C)C(=O)O[C@@H](C)C[C@@H]2CC[C@@H](O2)[C@@H](C)C(=O)O1,34.3 nM (active),38.5 nM (active),–,–
CC1C/C=C/C(O)C(O)CC/C=C/c2cc(O)cc(O)c2C(=O)O1 (configuration not stated),5700 nM (active),8050 nM (active),–,–
CO[C@@H]1[C@@H](O)[C@@H](O[C@H]2CC[C@]3(C=O)C4CC[C@]5(C)[C@@H](C6=CC(=O)OC6)CC[C@]5(O)[C@@H]4CC[C@H]3C2)O[C@@H](C)[C@H]1O[C@@H]1O[C@H](CO[C@@H]2O[C@H](CO)[C@@H](O)[C@H](O)[C@H]2O)[C@@H](O)[C@H](O)[C@H]1O (some centres not stated),3900 nM (active),1380 nM (active),–,–
CC(C)=CCC[C@]1(C)C=Cc2c(O)c3c(c(CC=C(C)C)c2O1)O[C@]12C(=C[C@@H]4CC1C(C)(C)O[C@@]2(C/C=C(/C)C(=O)O)C4=O)C3=O,517 nM (active),461 nM (active),–,–
CC(=O)OC[C@]12C[C@H](OC(=O)CC(C)C)C(C)=C[C@H]1O[C@@H]1[C@H](O)C[C@@]2(C)[C@]12CO2,252 nM (active),282 nM (active),–,–
N[C@@H](Cc1ccc(Oc2cc(I)c(O)c(I)c2)c(I)c1)C(=O)O,inactive,inactive,–,–
CCC1C2CC3C4N(C)c5ccccc5C45CC(C2C5O)N3C1O (configuration not stated),inactive,inactive,–,–
COC1CC(O[C@H]2CC[C@]3(C)C4CC[C@]5(C)[C@@H](C6=CC(=O)OC6)[C@@H](OC(C)=O)C[C@]5(O)C4CC[C@@H]3C2)OC(C)C1O[C@@H]1O[C@H](CO)[C@@H](O)[C@H](O)[C@H]1O (some centres not stated),306 nM (active),243 nM (active),–,–
C[C@]12CC[C@H](O[C@@H]3O[C@H](CO)[C@@H](O)[C@H](O)[C@H]3O[C@@H]3O[C@H](CO)[C@@H](O)[C@H](O)[C@H]3O)CC1=CC[C@@H]1[C@@H]2CC[C@]2(C)[C@@H](C3=CC(=O)OC3)CC[C@]12O,6110 nM (active),4320 nM (active),–,–
CO[C@H]1C[C@H](O[C@H]2CC[C@]3(C=O)[C@H]4CC[C@]5(C)[C@@H](C6=CC(=O)OC6)CC[C@]5(O)[C@@H]4CC[C@]3(O)C2)O[C@H](C)[C@H]1O,63.2 nM (active),39.9 nM (active),–,–
Cc1cccc(NC(=O)N[C@H]2CN(C)c3ccccc3C(c3ccccc3)=N2)c1,25900 nM (active),16400 nM (active),–,–
COc1ccc2c(c1)[nH]c1c(C)nccc12,13000 nM (active),14600 nM (active),–,–
COc1ccc(CN(C(=O)[C@@H](N)Cc2c(C)cc(C(N)=O)cc2C)[C@@H](C)c2ncc(-c3ccccc3)[nH]2)cc1C(=O)O,inactive,inactive,–,–
